Mtb FBA inh: Mtb FBA enzyme inhibitors, primary screen, biochemical, fluorescence, strain H37Rv. 360,000 tested, 2.3% active. purified M. tuberculosis FBA, fluorescence read-out. Fructose-bisphosphate aldolase (Mycobacterium tuberculosis (strain ATCC 25618 / H37Rv)), …. inhibition, % at 1 µM; in the data active means inhibition above about 27%;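 further: 0% = vehicle and 100% = reference inhibitor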
Target sequence (P9WQA3 whole entry, looked up): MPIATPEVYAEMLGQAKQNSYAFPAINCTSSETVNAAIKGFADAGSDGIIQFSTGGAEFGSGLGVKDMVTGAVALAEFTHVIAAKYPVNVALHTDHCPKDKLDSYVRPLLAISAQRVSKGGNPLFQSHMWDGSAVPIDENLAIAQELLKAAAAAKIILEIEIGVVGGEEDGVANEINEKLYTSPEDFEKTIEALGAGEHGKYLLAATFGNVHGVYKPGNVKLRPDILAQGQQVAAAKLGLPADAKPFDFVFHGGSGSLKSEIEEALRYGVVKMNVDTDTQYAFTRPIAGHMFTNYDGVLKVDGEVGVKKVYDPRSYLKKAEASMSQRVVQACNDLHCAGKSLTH
BioA inh: M. tuberculosis BioA enzyme inhibitors, primary screen, biochemical, plate reader, single point, HTS | 7,8-diaminopelargonic acid synthase BioA (Mycobacterium tuberculosis) | inhibition, % at 9.99 µM | 360,000 tested, 0.096% active | purified M. tuberculosis BioA enzyme; in the data active means inhibition above about 40%
GDH-TPI inh: GDH-TPI coupling enzyme inhibitors, primary screen, artefact control for M. tuberculosis FBA inhibitor project, biochemical, absorbance, full deck | inhibition, % at 4.8 µM | GDH-TPI coupled enzyme counterscreen, NADH absorbance | 360,000 tested, 1.2% active; in the data active means inhibition above about 30%;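 further: 0% = DMSO wells and 100% = wells lacking the enzyme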
FadD28 FP inh: inhibitors of FadD28 bisubstrate probe binding, primary screen, biochemical, fluorescence polarization, single point | inhibition, % at 12.5 µM | 360,000 tested, 0.22% active | Mycobacterium tuberculosis FadD28 fatty-acid-AMP ligase; in the data active means inhibition above about 8.5%, passing the limit was not always enough
SARS 3CLpro inh: SARS-CoV 3CLpro protease inhibitors, primary screen, biochemical, quenched FRET; Replicase polyprotein 1ab (Severe acute respiratory syndrome coronavirus), P0C6X7; recombinant SARS-CoV 3CLpro, quenched FRET peptide cleavage; inhibition, % at 6 µM; 290,000 tested, 0.14% active; in the data active means inhibition above about 12%
* = called active by the depositor. An excerpt weighted towards active compounds, which were near 3.1% of everything screened.

What do the screens show for `CNC[C@@H]1Oc2ccc(NC(=O)Nc3cccc4ccccc34)cc2CC(=O)N([C@@H](C)CO)C[C@H]1C`?
BioA inh: 1

What do the screens show for `CCn1c(O)c(N=Nc2ccc(Cl)c(C(=O)O)c2)c2ccccc21`?
Mtb FBA inh: -19; BioA inh: 1; GDH-TPI inh: 35*; FadD28 FP inh: 1; SARS 3CLpro inh: 0

How did N#Cc1c(N)nc2c(c1-c1ccncc1)CCCCC2 do in these assays?
Mtb FBA inh: -1; BioA inh: -1; GDH-TPI inh: 17; FadD28 FP inh: -1; SARS 3CLpro inh: 1

How did CO[C@H]1CN(C)C(=O)c2cc(NC(=O)c3ccccc3)ccc2OC[C@H](C)N(CC2CC2)C[C@H]1C do in these assays?
BioA inh: 0

How did CCc1[nH]nc(C(=O)N2CCCC(C(=O)c3cccc(OC(C)C)c3)C2)c1C (stereo not given) do in these assays?
Mtb FBA inh: 164*; BioA inh: 1; GDH-TPI inh: -4; FadD28 FP inh: 0; SARS 3CLpro inh: -2

How did COc1ccc2c(c1)[nH]c1c(=O)n(CC3CCCO3)cnc12 (stereo not given) do in these assays?
Mtb FBA inh: -1; BioA inh: -3; GDH-TPI inh: 15; FadD28 FP inh: 0; SARS 3CLpro inh: 2

How did COc1ccc(/C=C/c2nnc(NC(=O)C(C)(C)C)s2)cc1 do in these assays?
Mtb FBA inh: 9; GDH-TPI inh: 52*; FadD28 FP inh: -1; SARS 3CLpro inh: 0

How did Nc1ccc2nc(-c3ccc(N)c(Cl)c3)[nH]c2c1 do in these assays?
Mtb FBA inh: 119*; GDH-TPI inh: 32*; FadD28 FP inh: 3; SARS 3CLpro inh: -1

What do the screens show for `O=C(c1ccc(=O)oc1)N1CCN(C(c2ccccc2)c2ccccc2)CC1`?
Mtb FBA inh: 9; BioA inh: 4; GDH-TPI inh: 39*; FadD28 FP inh: -3; SARS 3CLpro inh: 0

What do the screens show for `O=C(NNC(=O)c1cc(F)c(F)cc1Cl)c1ccc(NS(=O)(=O)c2cccs2)cc1`?
Mtb FBA inh: 1; BioA inh: 1; GDH-TPI inh: 4; FadD28 FP inh: 1

What do the screens show for `COCC(=O)Nc1ccc2c(c1)C(=O)N(C)C[C@H](OC)[C@H](C)CN(C(=O)CC1CC1)[C@@H](C)CO2`?
BioA inh: -3

How did C/C=C/c1ccc2c(c1)O[C@H](CN(C)CC1CC1)[C@H](C)CN([C@@H](C)CO)S2(=O)=O do in these assays?
BioA inh: 1

How did C[C@@H]1CN([C@@H](C)CO)C(=O)c2cccc(NS(C)(=O)=O)c2O[C@H]1CN(C)C(=O)Nc1ccc2c(c1)OCO2 do in these assays?
BioA inh: 0

How did Cc1cccc(NC(=O)/C(=C\c2cccs2)NC(=O)c2ccccc2)c1 do in these assays?
Mtb FBA inh: -1; BioA inh: -1; GDH-TPI inh: 34*; FadD28 FP inh: -2; SARS 3CLpro inh: -3

How did N#CC(C#N)=CNc1cccnc1 do in these assays?
Mtb FBA inh: 5; GDH-TPI inh: 43*; FadD28 FP inh: -1; SARS 3CLpro inh: -2

Results for Cc1ccc2nc(-c3ccc(NC(=O)C(C)Sc4nncs4)cc3)sc2c1 (stereo not given) ?
Mtb FBA inh: 15; BioA inh: -2; GDH-TPI inh: 34*; FadD28 FP inh: 2

What do the screens show for `Cc1c(O)ccc(C(=O)COc2ccc(F)cc2)c1O`?
Mtb FBA inh: -2; BioA inh: 1; GDH-TPI inh: 32*; FadD28 FP inh: -1; SARS 3CLpro inh: 2

Results for Cc1ccc(-c2cnc3c(c2)C(=O)N([C@H](C)CO)C[C@@H](C)[C@@H](CN(C)C(=O)c2ccccc2)O3)cc1 ?
BioA inh: 3

Results for COc1ccc(NC(=O)Nc2cccc3c2O[C@H](CN(C)S(=O)(=O)c2cn(C)cn2)[C@@H](C)CN([C@@H](C)CO)C3=O)cc1 ?
BioA inh: 2

How did Cc1noc(C)c1NC(=O)Nc1ccc2c(c1)C(=O)N([C@@H](C)CO)C[C@@H](C)[C@@H](CN(C)C(=O)Nc1ccc(C(F)(F)F)cc1)OCCCC[C@@H](C)O2 do in these assays?
BioA inh: -3

What do the screens show for `CCc1c(C)c2ccc(O)c(CN3CCCC3)c2oc1=O`?
BioA inh: -2; GDH-TPI inh: 34*; SARS 3CLpro inh: 1

How did Cc1coc2c1c(C)cc1oc(=O)c(Cc3ccccc3)c(C)c12 do in these assays?
Mtb FBA inh: -2; BioA inh: -1; GDH-TPI inh: 8; FadD28 FP inh: -2; SARS 3CLpro inh: -2

What do the screens show for `CC(=O)c1ccc(-c2ccc(C(=O)NC3CC(C)(C)NC(C)(C)C3)o2)cc1`?
Mtb FBA inh: 180*; BioA inh: 31; GDH-TPI inh: 44*; FadD28 FP inh: 0

Results for CC(C)(C)c1ccc(CS(=O)(=O)CC(O)CN2CCCC2=O)cc1 (stereo not given) ?
Mtb FBA inh: 0; BioA inh: 0; GDH-TPI inh: -1; FadD28 FP inh: -2; SARS 3CLpro inh: -5

How did CS(=O)(=O)c1ccc(-c2sc3ccccc3c2C#CCCO)cc1 do in these assays?
Mtb FBA inh: 17; BioA inh: -1; GDH-TPI inh: 32*; FadD28 FP inh: -4

Results for O=[N+]([O-])c1ccc(NCCCO)c(S(=O)(=O)N2CCOCC2)c1 ?
Mtb FBA inh: -2; GDH-TPI inh: 40*; FadD28 FP inh: -5; SARS 3CLpro inh: 3

How did Cc1ccc2nc3c(cc(C(=O)NCC4CCCO4)c(=N)n3CC3CCCO3)c(=O)n2c1 (stereo not given) do in these assays?
Mtb FBA inh: active; GDH-TPI inh: 2; FadD28 FP inh: 1; SARS 3CLpro inh: -3

How did CC(=O)Nc1ccc(/C(C)=N/NC(=O)c2ccc(COc3ccccc3Cl)o2)cc1 do in these assays?
Mtb FBA inh: 3; BioA inh: -2; GDH-TPI inh: 31*; FadD28 FP inh: -2

Results for COc1ccc(/C=C(/NC(=O)c2ccccc2)C(=O)N/N=C/c2sccc2C)cc1 ?
Mtb FBA inh: -1; GDH-TPI inh: 52*; FadD28 FP inh: 0; SARS 3CLpro inh: 0

How did C[C@@H]1CCCCO[C@@H](CN(C)C(=O)NC2CCCCC2)[C@H](C)CN([C@@H](C)CO)C(=O)c2cc(NC(=O)CCCN(C)C)ccc2O1 do in these assays?
BioA inh: -6

Results for C[C@@H]1CN([C@H](C)CO)C(=O)c2cc(NS(C)(=O)=O)ccc2O[C@@H](C)CCCCO[C@H]1CN(C)C(=O)Nc1ccc2c(c1)OCO2 ?
BioA inh: 2

Results for CC(C)CC#Cc1cnc2c(c1)C(=O)N([C@@H](C)CO)C[C@H](C)[C@@H](CN(C)Cc1ccc(C(=O)O)cc1)O2 ?
BioA inh: -5

What do the screens show for `Cc1noc(C)c1S(=O)(=O)Nc1ccc2c(c1)C(=O)N([C@@H](C)CO)C[C@H](C)[C@H](CN(C)Cc1ccc(Cl)c(Cl)c1)O2`?
BioA inh: 2

How did C[C@@H]1CN([C@@H](C)CO)C(=O)c2cc(NS(=O)(=O)c3ccc(F)cc3)ccc2O[C@@H]1CN(C)S(C)(=O)=O do in these assays?
BioA inh: -1
